In the library only some 1.6% were active in any assay of this set; here they are far more common.
HTR5A inv ctr: HTR5A inverse agonism, opioid heterodimer counter-screen; P47898; HTR5A cell line, luminescence; inhibition, % at 9.3 µM; 0.083% of 340,000 active; AID 504634; in the data active = inhibition mostly above about 23%, no sharp cut-off; inactive = mostly below about 18%;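 also: 0% = cells with DMSO and 100% = no-cell wells with DMSO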
Target sequence (P47898 whole entry, looked up): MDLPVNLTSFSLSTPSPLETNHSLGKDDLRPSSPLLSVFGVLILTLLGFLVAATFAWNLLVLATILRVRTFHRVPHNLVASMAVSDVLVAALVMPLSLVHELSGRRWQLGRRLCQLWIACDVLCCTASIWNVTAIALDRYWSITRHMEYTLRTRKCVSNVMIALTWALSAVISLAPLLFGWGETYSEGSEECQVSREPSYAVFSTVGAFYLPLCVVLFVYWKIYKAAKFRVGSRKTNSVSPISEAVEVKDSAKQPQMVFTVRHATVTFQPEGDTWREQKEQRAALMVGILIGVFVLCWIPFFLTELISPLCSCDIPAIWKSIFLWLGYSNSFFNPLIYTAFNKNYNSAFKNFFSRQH
MOR-DOR ag: OPRM1-OPRD1 heterodimerization agonism; 0.3% of 340,000 active; activation, % at 9.3 µM; P35372+P41143; cells, luminescence;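 also: 0% = vehicle-treated cells and 100% = reference agonist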
HTR5A ag ctr: counter-screen for OPRM1-OPRD1 agonists: human HTR5A agonism; HTR5A agonist assay, luminescence, cell-based; activation, % at 9.3 µM; 0.61% of 340,000 active; AID 504692; in the data active = activation mostly above about 9.5%, no sharp cut-off; inactive = mostly below about 7.6%;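 also: 0% = cells with vehicle only and 100% = reference agonist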
OPRM1-OPRD1 inv: inverse agonist of human OPRM1-OPRD1 heterodimerization. P35372+P41143. cell-based MOR-DOR heterodimer luminescence, inverse agonism. inhibition, % at 9.3 µM. 0.21% of 340,000 active. AID 504357; in the data active = inhibition above about 22%, passing the limit was not always enough;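 also: 0% = cells with DMSO and 100% = wells without cells with DMSO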
HTR2A ag: mouse HTR2A agonism via beta-arrestin recruitment; AID 624169; activation, % at 7.6 µM; P35363; CHO-K1 mHTR2A beta-arrestin complementation, luminescence; percent of 30 µM serotonin response; 0.66% of 360,000 active;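 active = activation above a run cutoff, the mean activation of all tested compounds plus 3 SD, cut at about 14% in these data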;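 also: 0% = plate median of compound wells and 100% = 30 µM serotonin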
OPRM1-D1 ag cf: confirmation of human OPRM1-OPRD1 heterodimerization agonists. shares compounds with MOR-DOR ag. cells, MOR-DOR heterodimerization, luminescence complementation. activation, % at 9.3 µM. 45% of 830 active. AID 504904;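 also: 0% = vehicle-treated cells and 100% = reference agonist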
HTR5A ag ctr2: HTR5A agonism, opioid heterodimer counter-screen; activation, % at 9.3 µM; 8% of 830 active; shares compounds with MOR-DOR ag; HTR5A agonist counterscreen, cell luminescence; in the data active = activation above about 17%;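 also: 0% = vehicle-treated cells and 100% = reference agonist response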
Starred values were filed as active, the others as inactive. Rule as the data show it, unless noted: active = activation above about 18%; inactive = the rest.

For Cc1cc(Cl)ccc1OCCCC(=O)N/N=C/c1cccc([N+](=O)[O-])c1 the results were HTR5A inv ctr -8.8, MOR-DOR ag 21.3*, HTR5A ag ctr 5.4, OPRM1-OPRD1 inv -110.1, HTR2A ag 1.4, OPRM1-D1 ag cf 2.0 and HTR5A ag ctr2 -7.3.
CCOC(=O)C1(Cc2ccccc2)CCN(Cc2cccn2-c2nccs2)CC1 was read as HTR5A inv ctr 5.3, MOR-DOR ag 26.6*, HTR5A ag ctr -2.0, OPRM1-OPRD1 inv -192.2, HTR2A ag -7.3, OPRM1-D1 ag cf 224.2* and HTR5A ag ctr2 6.1.
`Cc1c(C(=O)CN2CCN(c3ccccc3)CC2)c2ccccc2n1C` gave HTR5A inv ctr 13.7, MOR-DOR ag 0.2, HTR5A ag ctr -3.9, OPRM1-OPRD1 inv -1.1 and HTR2A ag 2.5.
`Cc1ccc(S(=O)(=O)Nc2cccnc2)cc1C` gave HTR5A inv ctr -23.7, MOR-DOR ag -1.6, HTR5A ag ctr 7.1, OPRM1-OPRD1 inv 9.1 and HTR2A ag -3.7.
Oc1ccccc1CNc1ccc(Br)cn1 was read as HTR5A inv ctr -48.4, MOR-DOR ag 71.0*, HTR5A ag ctr 31.9*, OPRM1-OPRD1 inv -422.6, HTR2A ag 2.9, OPRM1-D1 ag cf 59.6* and HTR5A ag ctr2 26.9*.
`CC(NCc1cc(Br)ccc1OCC(=O)NCc1ccccc1)c1ccccc1` (stereo not drawn) gave HTR5A inv ctr -1.7, MOR-DOR ag 33.0*, HTR5A ag ctr 0.6, OPRM1-OPRD1 inv -169.2, HTR2A ag -8.1, OPRM1-D1 ag cf 18.6* and HTR5A ag ctr2 4.4.
Screening Cc1cc(C)nc(N2CCN(C(=O)c3ccc(S(=O)(=O)N4CCCCCC4)cc3)CC2)n1 returned HTR5A inv ctr 8.6, MOR-DOR ag -2.1, HTR5A ag ctr -3.1, OPRM1-OPRD1 inv 9.8 and HTR2A ag 0.6.
Screening Cc1ccc2nc(-c3ccccc3)c(Cc3ccsc3)n2c1 returned HTR2A ag 0.8.
COCCNC(=O)CSCc1cc(C)cc(C)c1 was read as HTR5A inv ctr 19.8, MOR-DOR ag -2.1, HTR5A ag ctr 6.5, OPRM1-OPRD1 inv 10.7 and HTR2A ag 2.1.
O=C(CN1CCCC1)Nc1c(C(=O)C2CC2)oc2ccccc12 was read as HTR5A inv ctr -20.8, MOR-DOR ag 2.0, HTR5A ag ctr -4.1, OPRM1-OPRD1 inv -9.9 and HTR2A ag 1.3.
Cc1oc(-c2cccc(F)c2)nc1CN(Cc1ccccc1)C[C@@H]1CCC(=O)N1 was read as HTR5A inv ctr -16.7, MOR-DOR ag 28.7*, HTR5A ag ctr 1.6, OPRM1-OPRD1 inv -133.7, HTR2A ag 3.3, OPRM1-D1 ag cf 11.1 and HTR5A ag ctr2 2.7.
COc1ccc(C2Nc3ccccc3C(=O)N2Cc2ccco2)cc1COc1ccc([N+](=O)[O-])cc1 (stereo not drawn) was read as HTR5A inv ctr -2.2, MOR-DOR ag 21.9*, HTR5A ag ctr 0.9, OPRM1-OPRD1 inv -109.9, HTR2A ag -5.9, OPRM1-D1 ag cf 12.7 and HTR5A ag ctr2 -0.8.
`COC(=O)c1ccc(COc2ccc(/C=C(\C#N)c3nc4ccccc4[nH]3)cc2OC)o1` gave HTR5A inv ctr -1.6, MOR-DOR ag 4.7, HTR5A ag ctr 0.5, OPRM1-OPRD1 inv -24.7 and HTR2A ag -0.4.
For Cc1ccc(CSCC(=O)N/N=C/c2sccc2C)cc1 the results were HTR5A inv ctr 23.4, MOR-DOR ag 89.0*, HTR5A ag ctr -6.5, OPRM1-OPRD1 inv -478.4, HTR2A ag -5.9, OPRM1-D1 ag cf 179.7* and HTR5A ag ctr2 3.9.
`CC(=O)N(C)c1ccc(NC(=S)Nc2ccccc2)cc1` gave HTR5A inv ctr 1.7, MOR-DOR ag -1.3, HTR5A ag ctr -0.7, OPRM1-OPRD1 inv 6.5 and HTR2A ag -1.3.
For CCCN(C(=O)c1ccccc1Cc1ccccc1)C1CCS(=O)(=O)C1 (stereo not drawn) the results were HTR5A inv ctr 14.2, MOR-DOR ag 2.4, HTR5A ag ctr 3.3, OPRM1-OPRD1 inv -15.9 and HTR2A ag 8.1.
Screening Cc1ccc(C)c(-n2cc(CNCCCn3cccn3)c(-c3ccccc3)n2)c1 returned HTR5A inv ctr 4.8, MOR-DOR ag 242.7*, HTR5A ag ctr -7.9, OPRM1-OPRD1 inv inactive, HTR2A ag -8.2, OPRM1-D1 ag cf 218.2* and HTR5A ag ctr2 -1.1.
O=C(c1ccccn1)N(Cc1cccs1)C1(C(=O)NC2CCCCC2)CCCCC1 was read as HTR5A inv ctr 8.9, MOR-DOR ag 28.3*, HTR5A ag ctr -3.2, OPRM1-OPRD1 inv -132.2, HTR2A ag 3.1, OPRM1-D1 ag cf -0.1 and HTR5A ag ctr2 2.6.
For COc1cc(C(=O)NCCOc2ccccc2C)cc(OC)c1OC the results were HTR5A inv ctr 3.8, MOR-DOR ag -3.4, HTR5A ag ctr -1.1, OPRM1-OPRD1 inv 15.5 and HTR2A ag 0.4.
Screening N=C(N)SCc1cn(-c2ccccc2)nc1-c1ccc(Br)cc1 returned HTR5A inv ctr -17.6, MOR-DOR ag 20.0*, HTR5A ag ctr 8.1, OPRM1-OPRD1 inv -109.2, HTR2A ag -5.6, OPRM1-D1 ag cf 0.7 and HTR5A ag ctr2 3.5.
For CCn1cc(CNCc2cn(-c3ccccc3C)nc2-c2ccc(OC)c(F)c2)cn1 the results were HTR5A inv ctr 9.7, MOR-DOR ag 243.3*, HTR5A ag ctr -3.5, OPRM1-OPRD1 inv inactive, HTR2A ag -2.5, OPRM1-D1 ag cf 308.6* and HTR5A ag ctr2 0.6.
For CCS(=O)(=O)N1CCCC(C(=O)Oc2ccc(Br)cc2)C1 (stereo not drawn) the results were HTR5A inv ctr 2.9, MOR-DOR ag -0.4, HTR5A ag ctr -0.8, OPRM1-OPRD1 inv 1.8 and HTR2A ag 3.9.
CC(=O)Nc1ccc(CN2CCCC(C(=O)c3cccc(C(F)(F)F)c3)C2)cc1 (stereo not drawn) was read as HTR5A inv ctr 14.5, MOR-DOR ag 58.3*, HTR5A ag ctr 0.9, OPRM1-OPRD1 inv -365.9, HTR2A ag -3.9, OPRM1-D1 ag cf 56.1* and HTR5A ag ctr2 -2.4.
`COc1cc(Cl)c(C)cc1NC(=O)COC(=O)c1ccc(CN2CCCC2=O)cc1` gave HTR5A inv ctr 5.8, MOR-DOR ag 0.2, HTR5A ag ctr -2.3, OPRM1-OPRD1 inv -0.6 and HTR2A ag 9.0.
O=C1Nc2ccccc2/C1=N/N=C/c1cccc(O)c1 was read as HTR5A inv ctr 19.3, MOR-DOR ag -1.0, HTR5A ag ctr 2.7, OPRM1-OPRD1 inv 5.2 and HTR2A ag -1.0.
`CCCOc1nc2c(c(=O)n(C)c(=O)n2C)n1Cc1cccc2ccccc12` gave HTR5A inv ctr 12.2, MOR-DOR ag 6.7, HTR5A ag ctr -2.1, OPRM1-OPRD1 inv -38.9 and HTR2A ag -0.1.
